The list is not random: actives were taken first. Their share in the collection is about 7.8%.
HCV inhibitor: blocks hepatitis C virus. 3.4% of 340,000 active. Potency, µM (series often up to 41.8 µM), most hits filed as inhibitors. Huh7.5.1 HCVcc-Cre infection, luciferase reporter, 44 h; active means well fitted inhibition curve with a large enough effect; inconclusive means small, poorly fitted or top-dose-only effect, or another doubt; inactive means no such curve, though single readings can be large or run the other way
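A cell-based infection assay in which seeded cells (1,000 per well) receive test compound after 4 h, are inoculated with HCVcc-Cre at approximately 0.5 moi, and are incubated 44 h before luminescence detection.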
VACV Venus inh: inhibitors of vaccinia virus (Venus reporter) | Vaccinia virus Venus reporter expression, fluorescence | Potency, µM (top dose mostly 36.5 µM), usual class: inhibitors | 0.46% of 330,000 active; calls by dose curve; tested in A549 cells; further: nearly all actives have a fitted effect of over 30% in size
Lassa entry inh: Lassa virus entry inhibition | Potency, µM (titrated, usually from 37.9 µM), actives largely listed as inhibitors | AID 540256 | 1.2% of 300,000 active | Lassa virus pseudotype entry inhibition, cell reporter; calls by dose curve; tested in HEK293 cells; further: nearly all actives have a fitted effect of over 50% in size
Marburg entry inh: inhibitors of Marburg virus binding or cell entry. Marburg virus pseudotyped entry inhibition, cell reporter. 1.8% of 300,000 active. Potency, µM (top dose mostly 37.8 µM), actives largely listed as inhibitors; calls by dose curve; tested in HEK293 cells
HCMV antiviral: blocks human cytomegalovirus replication; HFF cells, HCMV-luciferase reporter, 72 h; stronger effect = lower value; activity change, negative = inhibition, % at 57.5 µM; 4.5% of 410,000 active; AID 1259415; in the data active means activity change below about -60%; inconclusive means no clear call, values can overlap the other calls; inactive means above about -39%
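Two-dose cell screen: HFF monolayers treated with compounds and infected with luciferase-expressing HCMV at 1 PFU/cell, 72 h at 37C, then lysed for luciferase measurement.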
Vaccinia mCherry: vaccinia inhibition (mCherry reporter); Vaccinia virus mCherry reporter infection, fluorescence; Potency, µM (top dose mostly 36.5 µM), hits mostly inhibitors; 0.63% of 310,000 active; calls by dose curve; tested in A549 cells; further: nearly all actives have a fitted effect of over 35% in size
A number is an active result; - = inactive; ? = inconclusive; . = no result shown; ! = a repeat was not active; [ ] = dose if it differs, or a comment.

SMILES | HCV inhibitor | VACV Venus inh | Lassa entry inh | Marburg entry inh | HCMV antiviral | Vaccinia mCherry
Cc1ccc(NC(=O)C(=O)Nc2ccccn2)cc1 | - | - | 2.9µM | 1.1µM | - | -
O=C(NCCN1CCN(C(=O)c2ccc(Br)cc2)CC1)c1ccc(Br)cc1 | ? | - | - | - | -66.3 | -
C=CC(=O)Nc1cccc(Oc2ccnc(Nc3ccc(N4CCN(C)CC4)cc3)n2)c1 | - | 3.5µM | . | - | - | ?
COc1ccccc1N1CCN(c2nc(CNC(=O)C3CCOC(C)(C)C3)nc3ccccc23)CC1 (stereo not given) | . | - | . | . | . | -
CC(C)CC(c1nnnn1Cc1ccco1)N1CCN(c2cccc(Cl)c2)CC1 (stereo not given) | - | - | ? | 8.91µM | - | -
O=C1C(NS(=O)(=O)c2cccs2)=C(N2CCOCC2)C(=O)c2ccccc21 | - | - | ? | - | ? | ?
CCOc1cc(/C=C\[N+](=O)[O-])ccc1OCC(=O)Nc1ccccc1C | 11.2µM | ? | . | - | . | -
Cc1nnsc1C(=O)N/N=C/c1ccc(OC(F)(F)F)cc1 | - | - | ? | - | -61 | -
COc1ccccc1-c1cccc([C@@H]2C[C@H]3[C@H](CON3C)CN2Cc2ccccc2)c1 | 8.9µM | - | . | . | - | -
CCCCSc1nc2sc3c(c2c(=O)n1-c1ccc(OC)cc1)CCN(C)C3 | - | - | - | ? | ? | ?
Cc1cnc2ccccc2c1/C=C/c1ccc(N)cc1 | . | - | . | . | . | -
O=C(CCc1ccccc1)OCCN1CCOCC1 | - | - | - | - | - | .
COc1ccc(CCNC(=O)COc2ccc(S(=O)(=O)NC3CCCCC3)cc2Cl)cc1OC | ? | - | - | ? | -62 | -
Cc1ccc(C)c(N2CCN(C(=O)C3CCC(CNS(=O)(=O)c4ccc(Br)s4)CC3)CC2)c1 (stereo not given) | . | - | - | - | - | -
COc1ccccc1C1CN(Cc2ccc(Sc3nncn3C)o2)Cc2ccccc2O1 (stereo not given) | . | - | . | . | . | -
COc1ccccc1C(=O)NC1(C(F)(F)F)C(=O)Nc2c1c(=O)[nH]c(=O)n2-c1ccc(F)cc1 (stereo not given) | . | - | - | - | - | -
CCOC(=O)CCc1c(C)c2ccc(O)cc2oc1=O | - | - | - | ? | - | -
COc1cc(C)ccc1OCc1cc(C(=O)NC2CCOCC2)no1 | . | - | . | . | - | -
CS(=O)(=O)N1CCN(c2ccc(NC(=S)NC(=O)c3ccc4c(c3)OCO4)cc2)CC1 | 10µM | - | - | - | - | -
COc1cc(OC)cc(C(=O)Nc2ccc(Nc3ccccc3)cc2)c1 | 8.9µM | . | . | . | - | .
CCC(C)C1NC(=O)C2CCCN2C(=O)C(CC(C)C)OC(=O)CCNC(=O)C(C)N(C)C(=O)C(C(C)C)N(C)C1=O (stereo not given) | ? | - | 3.2µM | 2µM | -87 | -
COc1ccc(Cl)cc1NC(=O)c1cc(C)nn1-c1ccccc1 | . | - | - | - | - | -
CCOc1ccc(C2c3c(oc4ccc(C)cc4c3=O)C(=O)N2c2nc(C)c(C)s2)cc1OC (stereo not given) | . | - | ? | - | - | -
O=C1S/C(=C\c2ccc(N3CCOCC3)o2)C(=O)N1Cc1c(F)cccc1Cl | ? | - | - | - | - | -
C=CCn1c(SCC(=O)Nc2ccc(-c3nc4ccc(C)cc4s3)cc2)nnc1-c1ccccc1 | 10µM | - | ? | ? | - | ?
SMILES | HCV inhibitor | VACV Venus inh | Lassa entry inh | Marburg entry inh | HCMV antiviral | Vaccinia mCherry
Cc1ccc2c(c1)C/C(=C/c1ccc(N(C)C)cc1)C2=O | . | - | . | . | . | -
COc1ccccc1CCNC(=O)c1cc(-c2ccncc2)nc2ccc(Br)cc12 | 0.89µM | - | ? | ? | -66 | -
COc1ccc(/C(O)=C2\C(=O)C(=O)N(CCCN(C)C)[C@H]2c2ccccc2)cc1OC | . | . | . | - | . | .
Cc1cc(C(=O)Nc2ccccc2-c2nc(CNC(=O)c3ccc(F)cc3F)c(C)o2)c(C)o1 | . | - | . | . | . | -
O=C(Nc1ccc(CN2CCOCC2)cc1)c1cc2ccccc2oc1=O | . | . | . | - | . | .
Cc1nc(N2CCN(S(=O)(=O)c3ccccc3C#N)CC2)c2c(-c3ccccc3)csc2n1 | 8.91µM | . | . | . | -73.8 | .
N#Cc1ccccc1OCC(O)CNCCNC(=O)Nc1ccccc1 (stereo not given) | . | - | . | . | . | -
CCC(C)(C)C1CCc2c(sc(N)c2C(N)=O)C1 (stereo not given) | ? | - | ? | ? | -76 | -
O=C(c1cc(S(=O)(=O)N2CCN(c3ccccc3)CC2)ccc1Cl)N1CCCC(C(F)(F)F)C1 (stereo not given) | 7.9µM | - | ? | ? | -82 | -
O=C1C(c2ccc(F)cc2)N(CCc2ccc(Cl)cc2)C(=O)CN1C1CCCCC1 (stereo not given) | . | - | - | . | ? | -
c1csc(Cc2nn3c(-c4n[nH]c5c4CCC5)nnc3s2)c1 | ? | - | - | - | - | ?
CCOC(=O)N1CCN(c2c(NCc3ccc(Cl)cc3)c(=O)c2=O)CC1 | ? | - | . | . | -75 | ?
COc1cc(NC(=O)c2cc([N+](=O)[O-])ccc2NC(=O)CN2CCN(c3ccccn3)CC2)cc(OC)c1 | ? | - | ? | 8.9µM | - | -
C[C@@H]1CCCCO[C@@H](CN(C)CC2CCCCC2)[C@@H](C)CN([C@H](C)CO)C(=O)c2cc(NS(=O)(=O)c3ccc(Cl)cc3)ccc2O1 | . | 10µM | . | . | -102 | ?
Cc1c(/C(O)=C2/C(=O)C(=O)N(Cc3cccnc3)C2c2cccs2)cnn1-c1ccccc1 (stereo not given) | - | - | - | - | - | -
COc1ccc2nc(C)cc(N/N=C/c3ccc(F)cc3)c2c1 | ? | 10µM | ? | ? | - | ?
COc1cc2nc(SCc3cccc(Cl)c3)n3nc(CCn4nc(C)cc4C)nc3c2cc1OC | . | - | - | - | - | -
Cc1cccc(NC(=O)CSc2cn(CC(=O)N3CCCCCC3)c3ccccc23)c1 | . | - | - | . | - | -
C[C@H]1CN([C@@H](C)CO)S(=O)(=O)c2ccc(Br)cc2O[C@H]1CN(C)C(=O)c1ccccc1F | . | . | . | . | - | .
CC(=O)NC(NC(=S)Nc1ccc(N=Nc2ccccc2)cc1)C(Cl)(Cl)Cl (stereo not given) | 7.1µM | 14µM | ? | ? | - | 13µM
O=C(Nc1ccc2nsnc2c1)c1ccc2c(c1)OCO2 | - | . | 11.6µM | ? | - | .
FC(F)(F)c1nnc2c(Sc3ccccc3)nc3ccc(Cl)cc3n12 | 11µM | . | ? | ? | -103 | .
CS(=O)(=O)c1ccc(C(=O)OCC(=O)N2CCN(CCC3CCCCC3)CC2)cc1[N+](=O)[O-] | . | . | . | . | -103 | .
CC(=O)Nc1ccc(NC(=O)c2ccc(CSc3ccccc3)o2)cc1 | - | - | - | - | - | -
O=C(CCCc1ccccc1)Nc1cccc(C(=O)O)c1 | - | - | ? | 2.5µM | - | -
CCCS(=O)(=O)c1nc(S(=O)(=O)c2ccc(C)cc2)c(N(CC)CC)s1 | . | - | - | - | ? | -
O=S(=O)(c1ccccc1)N1CCN(c2cc(-c3ccccc3)nc3ncnn23)CC1 | ? | . | 15µM | ? | -91 | .
COc1ccc(NC(=O)CCn2c(=O)c3cccn3c3cccnc32)c(OC)c1 | . | - | - | . | ? | -
FC(F)(F)c1cccc(-c2n[nH]c3ccnc(-c4ccsc4)c23)c1 | . | . | . | . | -60 | .
